Rows were chosen to be rich in hits. Some 3% of all compounds tested hit in one or more screens of this group.
Statin myotox sup – suppressors of statin myotoxicity in C2C12 myotubes, primary screen, cell-based, single point, plate reader. rescue of ATP level, % at 7.49 µM. 330,000 tested, 0.78% active. AID 602340, 2012. C2C12 myotubes + simvastatin, ATP luminescence, 48 h; scaled: DMSO 0, geranylgeraniol control 100;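 active = mean ATP rescue above about 67%, or every replicate alone reaching that limit, limit read from the data, passing the limit was not always enough; inconclusive = no clear call, values can overlap the other calls; inactive = mean under the limit and some replicate under it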;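 note: myotubes were challenged with 10 µM simvastatin during compound exposure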
esBAF inh – Bmi1 luciferase reporter increase in mESCs, primary screen, esBAF inhibitor project, mouse ES cells, Bmi1 luciferase knock-in, single point | 24 h; 100% = twice the neutral-well signal | 350,000 tested, 2% active | reporter increase, % at 12.5 µM; in the data active = activation above about 40%; inconclusive = no clear call, values can overlap the other calls;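 note: 0% = median of the plate's neutral control wells and 100% = double that signal; a rise in the Bmi1 reporter signal indicates esBAF inhibition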
MITF act – activators of MITF-driven TRPM1 promoter reporter, primary screen, cell-based, SK-MEL-5, luciferase, single point. SK-MEL-5 TRPM1-promoter luciferase, 24 h; % of positive control, neutral wells = 0. activation, % at 12.5 µM. 300,000 tested, 0.75% active;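 active = mean activation of at least 80% with every replicate also reaching 80%; inconclusive = mean reaches 80% but some replicate falls short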;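 note: 0% = neutral control wells and 100% = parthenolide positive control wells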
Wnt act – Wnt/beta-catenin pathway activators, primary screen, cell-based, plate reader, single point; Wnt/beta-catenin reporter cell assay, activator; activation, % at 9.35 µM; 300,000 tested, 1.2% active; AID 743398, 2014; in the data active = activation above about 30%, passing the limit was not always enough; inconclusive = no clear call, values can overlap the other calls;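 note: 0% = neutral control wells and 100% = positive control wells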
Starred values were filed as active, the others as inactive; ? = inconclusive; nt = not tested or not shown.

SMILES	Statin myotox sup	esBAF inh	MITF act	Wnt act
CN(Cc1ccc(Cl)cc1)C(=O)c1ccc(S(=O)(=O)NCc2ccco2)cc1	8	-1	-3	19
COc1ccc(N2CCN(C(c3cc(OC)ccc3OC)c3nnnn3CC3CCCO3)CC2)cc1 (stereo unspecified)	79*	-8	-7	nt
Fc1ccc(-c2ccc(Nc3cccc(F)c3)nn2)cc1	-58	52*	69	6
COCCN(CC(=O)Nc1cccc(C)c1C)C(=O)c1ccc2ccccc2n1	5	47*	11	-4
Cc1noc(C)c1NC(=O)Nc1ccc2c(c1)C(=O)N([C@@H](C)CO)C[C@@H](C)[C@H](CN(C)C(=O)NC(C)C)OCCCC[C@H](C)O2	nt	0	nt	nt
CN1C(=O)c2cc(NS(=O)(=O)c3ccccc3F)ccc2OC[C@H]2O[C@@H](CC(=O)NC3Cc4ccccc4C3)CC[C@@H]21	28	7	nt	nt
Cc1ccn2cc(-c3cccc(S(=O)(=O)N4CCCCC4)c3)nc2c1	-14	37	14	5
COc1ccc(C(c2c(O)ccc3ccccc23)N2CCOCC2)c(OC)c1 (stereo unspecified)	nt	nt	nt	76*
Cc1ccc([N+](=O)[O-])cc1NC(=O)c1ccc(C(C)(C)C)cc1	-64	-2	1	1
CC(C)(C)C1C/C(=C/c2ccccn2)C(=O)/C(=C/c2ccccn2)C1 (stereo unspecified)	116*	-86	-101	nt
CCOC(=O)C1CCN(C(=O)c2ccc(N(C)S(C)(=O)=O)cc2)CC1	-6	7	3	nt
C[C@H](CO)N1C[C@H](C)[C@H](CN(C)Cc2ccccc2)Oc2ncc(-c3cccnc3)cc2C1=O	27	nt	nt	nt
C[C@@H]1CN([C@H](C)CO)C(=O)c2cc(NS(=O)(=O)c3cn(C)cn3)ccc2O[C@@H](C)CCCCO[C@@H]1CN(C)Cc1ccncc1	nt	0	nt	nt
CCCCSc1nc2c(cnn2-c2ccccc2)c(=O)n1N	nt	nt	58	18
CO[C@@H]1CN(C)C(=O)c2cc(NC(=O)Nc3cc(F)ccc3F)ccc2OC[C@@H](C)N(C(=O)c2ccccn2)C[C@H]1C	-1	-3	nt	nt
Cc1cc(C)n(C(=O)CNc2ccc(C)c(C)c2)n1	5	63*	2	nt
N#Cc1cc2cc3c(cc2nc1SCC(=O)N1CCCC1)OCCO3	-2	22	87*	nt
CCCc1cc(-c2n[nH]c(=S)n2-c2cccc(C)c2)cs1	18	45*	-7	0
CO[C@H]1CN(C)C(=O)c2ccc(NC(=O)Nc3ccccc3)cc2OC[C@H](C)N(C(=O)CN(C)C)C[C@H]1C	-2	1	nt	nt
CC(C)Nc1ncnc2c1cnn2-c1ccccc1	-5	12	nt	53*
O=C(O)C1CCCCC1C(=O)Nc1ccccn1 (stereo unspecified)	105*	-1	nt	1
C[C@@H]1CN([C@H](C)CO)C(=O)c2cc(NC(=O)C3CCCCC3)ccc2O[C@H]1CN(C)S(=O)(=O)c1ccccc1	-10	1	nt	nt
CC1CCN(C(=O)C2CC(c3ccc(F)cc3)=NO2)CC1 (stereo unspecified)	7	33	26	10
CCOC(=O)c1cccc(COC(=O)c2cccc(-c3nnc(-c4ccccc4)o3)c2)c1	nt	nt	-6	55*
O=c1c2ccccc2oc2c1oc1ccccc12	-3	54*	103*	25
SMILES	Statin myotox sup	esBAF inh	MITF act	Wnt act
O=C(Nc1ccc2c(c1)OCO2)N[C@@H]1CC[C@@H](CCNC(=O)C2CCCCC2)O[C@@H]1CO	7	6	nt	nt
O=C(Nc1ccccc1)C1=C[C@@H](c2ccc3c(c2)OCO3)C[C@@H](OCCCCO)O1	-2	67*	73	22
Fc1cccc(F)c1CSc1nc2ccccc2[nH]1	-7	42*	71	nt
Cc1ccsc1C(=O)OCC(=O)NC1CCCCC1	11	63*	nt	12
Cc1cc(=O)oc(C)c1C(=O)NCCC(C)C	-24	-1	3	-2
CCOc1cccc2cc(-c3nnc(NCc4ccco4)s3)c(=O)oc12	nt	nt	71	?
O=C(C[C@@H]1C=C[C@H](NS(=O)(=O)c2ccc(F)cc2)[C@@H](CO)O1)NCc1ccncn1	-2	2	nt	nt
CCn1cnc2cc(NCc3ccc(C)cc3)ccc21	-4	?	119*	nt
Cc1cc(OCc2cc(C(=O)N(C)C3CCOC3)no2)cc(C)c1Cl (stereo unspecified)	13	83*	77	35*
Fc1ccccc1C1CC(c2ccco2)=Nc2ccccc2S1 (stereo unspecified)	20	11	-8	35*
O=Nc1c(-c2c(O)[nH]c3cc(Br)ccc23)[nH]c2ccccc12	49	111*	8	77*

Bioassay records (PubChem BioAssay)
